Test results as given in paper PMC5540273 (PLoS ONE, 2017).

Test system: WEE2
Details: concentration: 1 μM, replicates: in singlicate; n = 1
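Also: KINOMEscan kinase panel screen.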

| Structure (SMILES) | %Inh |
| --- | --- |
| Cn1cnc2c(N)ncnc21 [SKF-97623] | 29% |
| Cl.Cl.Cl.N#Cc1ccc(CCNc2nccc(-c3cccc(CN4CCNCC4)c3)n2)cc1 [GSK2137462] | 0% |
| O=C1NC(=O)C(c2ccc(Cl)cc2)=C1Nc1ccc(O)cc1 [SB-340867] | 0% |
| CC[C@@H]1CO[C@H](C(=O)Nc2ccccc2)CN1c1cc(-c2ccc3c(N)n[nH]c3c2)nc(NC)n1 [GSK2376236] | 0% |
| Cc1c(Cn2c3ccccc3n3c(=O)cc(N4CCOCC4)nc23)cccc1C(F)(F)F [GSK2306394] | 3% |
| CSc1ccc(-c2nc3n(c2-c2ccncc2)CCC3)cc1 [SKF-105561] | 7% |
| Cc1ccc(-c2nc(Nc3ccncc3)c3ccccc3n2)s1 [GSK189015] | 4% |
| Cc1ccc(NC(=O)Nc2ccc(Cl)cc2)cc1-c1ccc(C(=O)Nc2ccncc2)cc1 [GSK1398472] | 5% |
| CC(C)c1ccc(O)cc1Nc1ccnc2ccc(C(F)(F)F)cc12 [GW482059] | 5% |
| CC(C)c1cc(-c2ccc3c(N)n[nH]c3c2)nc(N)n1 [GSK2250882] | 6% |
| Fc1ccc(-c2nc3n(c2-c2ccncc2)CCS3)cc1 [GI98581] | 7% |
| Cc1cccc2c(-c3ccncn3)c(-c3ccc(F)cc3)nn12 [GW515532] | 0% |
| COc1cccc(NC(=O)Nc2ccc(C)c(-c3ccc(C(=O)Nc4ccncc4)cc3)c2)c1 [GSK1398474] | 4% |
| CNC(=O)c1ccc(C)c(-n2c(C)cc(OCc3ccc(F)cc3F)c(Br)c2=O)c1 | 0% |
